From PubChem BioAssay (Tox21) come the findings set out here.

The nature of test [1]: qHTS assay to identify small molecule agonists of the vitamin D receptor (VDR) signaling pathway - cell viability counter screen (AID 743224). Further: nearly all actives have a fitted effect of over 50% in size. An outline of the steps:
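VDR-bla cells, 4 h after plating, exposed to compounds for 16 h at 37C; viability then read in the same wells as CellTiter-Glo luminescence after 30 min at room temperature, following the bla FRET read.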
(qHTS replaces the single test concentration by a dilution series.)

A short description of test [2]: qHTS assay to identify small molecule agonists of the NFkB signaling pathway - cell viability counter screen (AID 1159515; calls by dose curve; further: nearly all actives have a fitted effect of over 55% in size). Summed up: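 NFkB-bla ME-180 cells, 2,000/well, plated overnight at 37 C; compound added for 5 hr at 37 C. Viability read in the same wells as the bla reporter, by CellTiter-Glo luminescence after 30 min at room temperature.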
Test [3] can be described thus: qHTS assay to identify small molecule agonists of the endoplasmic reticulum stress response signaling pathway - cell viability counter screen (AID 1159517; calls by dose curve;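 further: HeLa cells carrying an ER stress response element beta-lactamase reporter; nearly all actives have a fitted effect of over 50% in size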). An outline of the steps:
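CellTiter-Glo was added to wells already read for beta-lactamase FRET, and luminescence was recorded 30 min later. Cells: ESRE-bla HeLa, 1,500 per well, compound exposure 5 hr at 37 C.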

The nature of test [4]: qHTS assay to identify small molecule antagonists of the retinoid-related orphan receptor gamma (ROR-gamma) signaling pathway - cell viability counter screen (AID 1159520). Further: nearly all actives have a fitted effect of over 50% in size. An outline of the steps: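 Tet-on ROR gamma CHO cells (1,000/well) were plated 4 hr, given compounds in DMSO for 2 hr at 37 C, then induced with 1 uM final doxycycline for 16 hr. Viability was read as ATP by CellTiter-Glo luminescence after 30 min.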

Test [5] deals with Nuclear receptor ROR-gamma (Homo sapiens) (UniProt P51449). Put plainly: qHTS assay to identify small molecule antagonists of the retinoid-related orphan receptor gamma (ROR-gamma) signaling pathway (AID 1159521;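 further: CHO cells with doxycycline inducible ROR-gamma driving an RORE luciferase reporter; top concentration of the series differs between compounds; nearly all actives have a fitted effect of over 50% in size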). An outline of the steps: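 Cells were plated, rested 4 h at 37 C, exposed to compounds for 2 h, then given 1 uM final doxycycline hyclate to induce RORγ expression. After 16 h, ONE-Glo luminescence from the ROR response element reporter was measured.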

The nature of test [6]: qHTS assay to identify small molecule agonists of the AP-1 signaling pathway - cell viability counter screen (AID 1159525; calls by dose curve; further: nearly all actives have a fitted effect of over 55% in size). An outline of the steps:
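ME-180 AP-1-bla, 2500 cells/well, Opti-MEM + 0.5% dialyzed FBS; overnight 37 °C; cpd 15-pt titration, 5 h 37 °C; CellTiter-Glo 30 min RT; luminescence read; normalised to TOAB and DMSO controls.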

Test [7] is described as follows: qHTS assay to identify small molecule agonists of the AP-1 signaling pathway (AID 1159526; calls by dose curve).
Test [8] has as its target Retinoic acid receptor RXR-alpha (Homo sapiens) (UniProt P19793). Put plainly: qHTS assay to identify small molecule agonists of the RXR signaling pathway (AID 1159527; calls by dose curve; further: nearly all actives have a fitted effect of over 35% in size; further: potency means the concentration at half of the fitted maximal effect). An outline of the steps:
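Cells plated at 2,000/well, rested 5 hr at 37 C, pin-dosed with DMSO compound solutions, incubated 16 hr, then loaded with B/G FRET substrate for 2 hr at RT before dual-emission fluorescence reading.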

The nature of test [9]: qHTS assay to identify small molecule agonists of the RXR signaling pathway - cell viability counter screen (AID 1159529). Summed up: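 Steps: seed RXR-alpha-UAS-bla HEK 293T cells in assay medium containing 2% charcoal-stripped FBS; incubate 5 hr; add compounds in DMSO; incubate 16 hr at 37 C; after the bla read, add CellTiter-Glo and read luminescence at 30 min.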
Test [10] is described as follows: qHTS assay to identify small molecule antagonists of the retinoid acid receptor (RAR) signaling pathway - cell viability counter screen (AID 1159551). Further: nearly all actives have a fitted effect of over 35% in size. Summed up:
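C3RL4 RARE-luciferase cells, 1,000/well, incubated overnight, then dosed with compound plus 1 uM retinol (final). After 6 hr at 37 C, viability read by CellTiter-Glo ATP luminescence following 30 min at room temperature.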

Test [11] in a line: qHTS assay to identify small molecule agonists of the retinoic acid receptor (RAR) signaling pathway (AID 1159553). Conditions: C3RL4 RARE luciferase reporter, agonist, 6 h; activation: at 73.3 µM (top of the series) unless noted. Summed up: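 C3RL4 RARE-luciferase cells were seeded at 1,000/well and grown overnight at 37 C, then exposed to compounds for 6 hr at 37 C, 5% CO2. Luciferase reagent was added and luminescence was read after 30 min at room temperature.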

Test [12] is described as follows: qHTS assay to identify small molecule antagonists of the vitamin D receptor (VDR) signaling pathway - cell viability counter screen (AID 743225). Further: nearly all actives have a fitted effect of over 50% in size. Summed up:
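HEK293T VDR-bla; cpd + 1a,25-(OH)2D3 3 nM final, 16 h 37C/5% CO2; B/G FRET substrate 2 h RT; then CellTiter-Glo 30 min RT, luminescence.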

Test [13] is described as follows: qHTS assay to identify small molecule antagonists of the retinoic acid receptor (RAR) signaling pathway (AID 1159552; further: nearly all actives have a fitted effect of over 50% in size). An outline of the steps:
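Retinol at 1 uM final stimulated RARE-luciferase expression in C3RL4 cells exposed to test compounds for 6 hr at 37 C. Reduced luminescence, read 30 min after detection reagent, indicated pathway antagonism.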

Records with an inconclusive call do not appear. Activity calls are given as the source filed them. Unless noted, the call rests on the fitted dose curve; in most records, active means well fitted curve in the direction sought with a large enough effect in the repeat runs; inconclusive means weak or mixed curves; inactive means no such curve, though single readings can be large; an effect the other way counts as inactive or inconclusive.

Chain of Retinoic acid receptor RXR-alpha (Homo sapiens) (P19793 whole entry, looked up): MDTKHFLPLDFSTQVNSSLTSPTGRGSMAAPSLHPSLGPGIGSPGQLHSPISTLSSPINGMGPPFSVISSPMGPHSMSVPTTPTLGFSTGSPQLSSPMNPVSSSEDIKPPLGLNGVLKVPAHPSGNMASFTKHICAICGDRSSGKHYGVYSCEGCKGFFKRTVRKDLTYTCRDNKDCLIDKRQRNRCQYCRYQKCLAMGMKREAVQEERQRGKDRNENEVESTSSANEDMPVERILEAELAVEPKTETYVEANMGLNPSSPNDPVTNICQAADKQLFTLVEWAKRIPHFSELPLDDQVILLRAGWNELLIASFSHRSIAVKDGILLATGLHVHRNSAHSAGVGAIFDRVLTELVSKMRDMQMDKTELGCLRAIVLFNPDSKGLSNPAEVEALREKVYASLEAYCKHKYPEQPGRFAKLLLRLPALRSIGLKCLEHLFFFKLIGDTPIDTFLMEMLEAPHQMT

Consider `CC1(C)CCC[C@]2(C)[C@H]3CCO[C@]3(C)CC[C@@H]12`, for which the Potency result in test [1], in test [2], in [3], in [4], in test [5] and in [6] was “inactive” each time. For the same compound, the Potency result in test [7], in test [8], in test [9], in [10] and in [11] was “inactive” each time.
For the compound `CCCNCCC`, the Potency entry in test [1], in [12], in test [2], in [3], in test [4] and in test [5] was “inactive” throughout. For the same compound, the Potency result in test [6], in test [7], in test [8], in [10], in test [13] and in [11] was “inactive” throughout.
Turning to `CCC(COC(=O)CCS)(COC(=O)CCS)COC(=O)CCS`, the Potency result in test [1], in test [12], in test [2], in test [3], in test [4] and in [5] was “inactive” in each case. In addition, the Potency entry in [6], in test [7], in [8], in test [9] and in [10] was “inactive” each time.
Take `CC(C)OC(=O)C(O)(CC(=O)O)CC(=O)O`: the Potency entry in [1], in test [12], in test [2], in test [3], in test [4] and in test [5] was “inactive” each time. In addition, the Potency result in test [6], in test [7], in test [9] and in test [10] was “inactive” each time. For the same compound, the Potency in test [8] was 21.9 µM (active).
For `ClCCl`, the Potency result in test [1], in [2], in test [3], in test [4], in [5] and in test [6] was “inactive” throughout. Besides, the Potency entry in [7], in [8], in test [9], in [10], in test [13] and in [11] was “inactive” throughout.
For the compound `C1CCC(SSC2CCCCC2)CC1`, the Potency entry in test [1], in [12], in [2], in test [3], in test [4] and in test [5] was “inactive” in each case. The Potency result in test [6], in test [7], in test [8], in test [9], in [10] and in test [13] was “inactive” each time. In addition, in test [11], the Potency entry was “inactive”.
As for `Cc1ccc(C(C)C)cc2c(C)ccc1-2`, the Potency result in test [1], in test [2], in test [3], in test [4], in [5] and in test [6] was “inactive” throughout. Further, the Potency entry in [7], in [8], in test [10], in test [13] and in test [11] was “inactive” each time.
For `O=C1CCCCCCCCCCCCCCCO1`, the Potency entry in test [1], in test [12], in test [2], in test [3], in test [4] and in test [5] was “inactive” throughout. Further, the Potency entry in test [6], in [7], in test [8], in test [9], in [10] and in test [13] was “inactive” each time.
Turning to `Cl[Si](Cl)(c1ccccc1)c1ccccc1`, the Potency entry in [1], in test [2], in test [3], in test [4], in [5] and in test [6] was “inactive” throughout. The Potency entry in test [7], in [8], in test [9] and in test [10] was “inactive” in each case.
